# Pf growth 48h: Primary qHTS for delayed death inhibitors of the malarial parasite plastid, 48 hour incubation; P. falciparum luciferase growth in erythrocytes, 48 h; Potency, µM (doses to about 28.7 µM), for inactives: top-dose activity change, negative = inhibition, actives largely listed as inhibitors; 310,000 tested, 5.9% active; further: on the % scale 0 is the no-effect control and ±100 the full control effect
#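 Growth was read as firefly luciferase luminescence after a 48 h, 37 C, 5% CO2 exposure of compounds to reporter-bearing P. falciparum cultures (0.1% parasitemia, 2% hematocrit final) in Albumax-supplemented RPMI 1640.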
# NS1 inh: qHTS Assay for Inhibitors of Influenza NS1 Protein Function | AID 2326, 2010 | Potency, µM (series often up to 46.1 µM), inactives show top-dose activity, positive = more growth | 270,000 tested, 0.4% active; calls by dose curve; further: actives are rising curves; nearly all actives have a fitted effect of over 50% in size
#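 S. cerevisiae expressing influenza A NS1, grown in glucose, washed, then diluted 1:100 into pH 6.0 -URA galactose medium with 23 nl compound. Growth recovery read as OD600; NS1-free strain serves as control.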
# HCV inhibitor: qHTS Assay for Inhibitors of Hepatitis C Virus (HCV); Huh7.5.1 HCVcc-Cre infection, luciferase reporter, 44 h; Potency, µM (titrated, usually from 41.8 µM), for the others: at the highest dose activity change, negative = inhibition, actives largely listed as inhibitors; 340,000 tested, 3.4% active; AID 651820, 2012; further: on the % scale 0 is the no-effect control and ±100 the full control effect
#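 Reporter virus HCVcc-Cre (~0.5 moi) infects cells exposed to compound; seeding density 1,000 cells/well with 4 h settling beforehand. Luminescence, 15 sec read, taken 44 h post-infection following a 15 min RT substrate incubation.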
# Pf growth 96h: Primary qHTS for delayed death inhibitors of the malarial parasite plastid, 96 hour incubation. P. falciparum luciferase reporter growth, 96 h. Potency, µM (doses to about 28.7 µM), for the others: at the highest dose activity change, negative = inhibition, hits mostly inhibitors. 320,000 tested, 6.9% active; further: on the % scale 0 is the no-effect control and ±100 the full control effect
#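 Two parasite generations (96 h, 37 C, 5% CO2) of compound exposure in infected erythrocytes (0.05% parasitemia, 2% hematocrit). Luciferase-reporter P. falciparum; decreased luminescence indicates inhibited growth, aimed at apicoplast-acting delayed death.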
# Vaccinia Venus: qHTS for Stage-Specific Inhibitors of Vaccinia Orthopoxvirus: Venus Reporter Primary qHTS. Vaccinia virus Venus reporter expression, fluorescence. Potency, µM (titrated, usually from 36.5 µM), for the others: top-dose activity change, negative = inhibition, actives largely listed as inhibitors. 330,000 tested, 0.46% active; calls by dose curve; tested in A549 cells; further: on the % scale 0 is the no-effect control and ±100 the full control effect; nearly all actives have a fitted effect of over 30% in size
# Vaccinia mCherry: qHTS for Stage-Specific Inhibitors of Vaccinia Orthopoxvirus: mCherry Reporter Primary qHTS. Vaccinia virus mCherry reporter infection, fluorescence. Potency, µM (series often up to 36.5 µM), for inactives: at the highest dose activity change, negative = inhibition, actives largely listed as inhibitors. 310,000 tested, 0.63% active. AID 720579, 2013; calls by dose curve; tested in A549 cells; further: on the % scale 0 is the no-effect control and ±100 the full control effect; nearly all actives have a fitted effect of over 35% in size
# HCV inh confirm: qHTS Assay for Inhibitors of Hepatitis C Virus (HCV): Confirmation Assay for Cherry-picked Compounds; Potency, µM (doses to about 41.8 µM), for inactives: at the top dose activity, negative = inhibition, hits mostly inhibitors; 640 tested, 78% active; AID 720575, 2013; shares compounds with HCV inhibitor; HCVcc-Cre infectious virus cell assay, luciferase, inhibition; further: nearly all actives have a fitted effect of over 80% in size
# HCV host tox: qHTS Assay for Inhibitors of Hepatitis C Virus (HCV): Cytotoxicity Counterscreen for Cherry-picked Compounds | shares compounds with HCV inhibitor | HCV host cell line cytotoxicity counterscreen | Potency, µM (top dose mostly 41.8 µM), without a hit: top-dose activity change, negative = cytotoxicity, usual class: inhibitors | 640 tested, 22% active | AID 720576, 2013;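 further: 44 h compound exposure; on the % scale 0 is the no-effect control and ±100 the full control effect; nearly all actives have a fitted effect of over 55% in size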
# * hit, by the source's call; i = inactive; ? = inconclusive; . = not tested or not shown. The list is not random: actives were taken first. Their share in the collection is about 11%. Unless noted, the call rests on the fitted dose curve; in most records, active means well fitted curve in the direction sought with a large enough effect; inconclusive means small, poorly fitted or top-dose-only effect, or another doubt; inactive means no such curve, though single readings can be large; an effect the other way counts as inactive or inconclusive. Potency means the concentration at half of the fitted maximal effect.
SMILES,Pf growth 48h,NS1 inh,HCV inhibitor,Pf growth 96h,Vaccinia Venus,Vaccinia mCherry,HCV inh confirm,HCV host tox
COC(=O)/C(C#N)=C\c1c(OC)[nH]c2ccccc12,-10%,-2%,4µM*,31%,.,.,11µM*,23%
CCOC(=O)CC(=O)CSc1nc2sc(C)cc2c(=O)n1Cc1ccco1,4.7µM*,-14%,?,.,-12%,i,11µM*,25%
COc1ccccc1N1CCN(C(=O)CCS(=O)(=O)c2cc(Br)cc3c2N(C(C)=O)CC3)CC1,.,.,.,.,-2%,-11%,.,.
COc1ccc(-c2csc3ncnc(N4CCN(c5ccccc5)CC4)c23)cc1,?,2%,?,?,-17%,-20%,.,.
CNc1nc(N2CCc3ccccc32)ncc1F,222%,-59%,3.2µM*,.,-7%,-10%,20µM*,?
CC(=O)N1CCc2c(sc(NC(=O)Cc3ccc(F)cc3)c2C#N)C1,1%,-1%,-19%,1%,.,.,.,.
Cc1ccc(C)c(NC(=S)NC(NC(=O)Cc2cccc3ccccc23)C(Cl)(Cl)Cl)c1 (stereo unspecified),.,5%,2.2µM*,2.6µM*,?,?,11µM*,31µM*
O=C(Nc1ccc(/C=C/c2nc3ccccc3o2)cc1)c1c(F)cccc1F,-66%,7%,5.6µM*,-36%,?,.,4.4µM*,-32%
COc1cccc2c1C(=O)c1c(O)c3c(c(O)c1C2=O)CC(O)(C(C)=NO)CC3OC1CC(N)C(O)C(C)O1 (stereo unspecified),.,.,?,.,i,384%,.,.
O=C(Nc1ccc(CN2CCS(=O)(=O)CC2)cc1)c1ccc(C(F)(F)F)cc1,?,0%,5.6µM*,?,-14%,-26%,5µM*,13µM*
Cn1c(SCc2ccc(F)cc2Cl)nc2ccccc2c1=O,?,.,?,?,-25%,-28%,6.3µM*,14µM*
CCCCc1oc2ccccc2c1C(=O)c1cc(I)c(N(CC)CCOCC)c(I)c1,.,.,.,.,?,-28%,.,.
COc1cc(N)c(Cl)cc1C(=O)N[C@H]1CCN(CCCOc2ccc(F)cc2)C[C@H]1OC,2.6µM*,.,1.8µM*,4.7µM*,-16%,-9%,4.4µM*,4%
CC(=O)c1ccc(S(=O)(=O)Nc2ccc(C(=O)NCC(c3ccco3)N3CCCC3)cc2)cc1 (stereo unspecified),.,.,.,.,-4%,-17%,.,.
Cc1ccc(-n2c(-c3ccc(Br)cc3)c[n+]3c2CCc2ccc4cccnc4c2-3)cc1,1.7µM*,-144%,2.5µM*,0.47µM*,.,.,6.3µM*,14µM*
CCN1CCN(S(=O)(=O)c2cc(OCC(=O)NC3CCCCC3)c(C)cc2Cl)CC1,2.1µM*,-3%,7.1µM*,2%,.,.,4µM*,7µM*
c1ccc(-c2nn(-c3ccccc3)[n+](-c3ccccc3)n2)cc1,.,.,3.2µM*,.,-11%,-6%,25µM*,?
OC(c1cc(-c2ccc(C(F)(F)F)cc2)nc(C(F)(F)F)c1)C1CCCCN1 (stereo unspecified),0.1µM*,9%,5µM*,0.0083µM*,11µM*,?,14µM*,?
O=C1CC(c2ccc(F)cc2)Sc2nc(-c3ccccc3)c(-c3ccccc3)n21 (stereo unspecified),0%,0%,20%,37%,-12%,-14%,.,.
CCOCCOc1nc(C)cc(C)c1S(=O)(=O)c1ccccc1C,?,.,8%,?,-8%,-14%,.,.
